{"source": "PubChem BioAssay (Tox21)", "note": "Unmarked numbers belong to inactive results. The source made the active and inactive calls. Calls come from the whole dose curve; as a rule, active = well fitted activation curve with a large enough effect in the signal ratio in the repeat runs (not every such curve was filed as active); inconclusive = weak or mixed curves, or effect the other way; inactive = no such curve, though single readings can be large or run the other way; the % refers to the signal ratio. Positions of bridges follow the written chain, without caps; N, C: chain ends. Non-standard residues stand in square brackets, D forms with d. Residues, ends and D or L forms follow the SMILES beside them. *: point of attachment. X2 = CC[C@H](C)CCCCC(=O)*; Dab = NCC[C@H](N)C(=O)O"}
{"biological_target": "Glucocorticoid receptor (Homo sapiens) (UniProt P04150)", "sequence (P04150 whole entry, looked up)": "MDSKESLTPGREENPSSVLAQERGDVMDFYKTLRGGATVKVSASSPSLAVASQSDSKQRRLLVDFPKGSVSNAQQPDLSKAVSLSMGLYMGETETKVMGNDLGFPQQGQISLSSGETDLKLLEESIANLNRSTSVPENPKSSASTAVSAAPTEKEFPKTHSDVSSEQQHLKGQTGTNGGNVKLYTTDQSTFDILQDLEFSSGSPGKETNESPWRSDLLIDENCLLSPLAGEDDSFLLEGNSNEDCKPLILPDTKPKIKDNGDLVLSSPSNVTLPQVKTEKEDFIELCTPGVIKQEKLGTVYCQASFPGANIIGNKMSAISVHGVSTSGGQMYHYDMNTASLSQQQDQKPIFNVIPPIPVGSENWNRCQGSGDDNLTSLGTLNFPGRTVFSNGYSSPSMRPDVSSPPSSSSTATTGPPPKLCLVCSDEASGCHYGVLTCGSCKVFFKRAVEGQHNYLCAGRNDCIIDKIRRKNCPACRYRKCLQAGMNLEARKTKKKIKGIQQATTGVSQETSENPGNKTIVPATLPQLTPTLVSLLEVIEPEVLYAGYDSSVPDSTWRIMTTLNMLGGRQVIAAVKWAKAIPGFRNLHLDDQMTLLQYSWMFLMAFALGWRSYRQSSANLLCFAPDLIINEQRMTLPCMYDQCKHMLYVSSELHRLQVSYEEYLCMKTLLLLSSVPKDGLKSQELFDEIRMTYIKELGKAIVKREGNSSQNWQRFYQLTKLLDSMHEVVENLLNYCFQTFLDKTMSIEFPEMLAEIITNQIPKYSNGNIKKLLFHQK", "assay": "qHTS assay to identify small molecule agonists of the glucocorticoid receptor (GR) signaling pathway (AID 720691); note: potency is the fitted concentration of half-maximal effect; for activation: % is set by controls: 0 for no effect and ±100 for the full control effect", "settings": "GR-bla HeLa, beta-lactamase reporter ratio, 18 h; activation: at 62.4 µM (top of the series)", "from_the_text": "U.S. Tox21 Program National Center for Advancing Translational Sciences [NCATS] NIH Chemical Genomics Center [NCGC] U.S. Environmental Protection Agency [EPA] National Institutes of Environmental Health Sciences [NIEHS] National Toxicology Program [NTP] U.S. Food and Drug Administration [FDA] Tox21 Assay Overview: The Glucocorticoid receptor (GR) is one of the members of the nuclear receptor family of ligand-dependent transcription factors. GR plays a critical role in carbohydrate, protein and lipid metabolisms and programmed cell death. CellSensor GR-bla HeLa cell line (Invitrogen) contains a beta-lactamase reporter gene under the control of the glucocorticoid response element stably integrated into HeLa cells, a cervical cancer cell line that expresses glucocorticoid receptor. The activation of the reporter gene under culture conditions can be detected by fluorescence intensity. This cell line has been used to screen the Tox21 10K compound library and to identify the compounds that activate the GR signaling.\nTox21 Assay Protocol Summary: The GR-bla HeLa cells were dispensed at 1500 cells/6 ul/well in 1536-well black wall/clear bottom plates using a Multidrop Combi (ThermoFisher Scientific, Waltham, MA) dispenser. After the assay plates were incubated at a 37 C/5% CO2 incubator for 4 hours, 23 nL of compounds dissolved in DMSO, positive controls or DMSO only was transferred to the assay plate by a pintool station (Kalypsys, San Diego, CA). The plates were incubated at 37 C for 18 hours. After 1 uL of LiveBLAzerTM B/G FRET substrate was added using a Flying Reagent Dispenser (Aurora Discovery, San Diego, CA), the plates were incubated at room temperature for 2 hours, and fluorescence intensity was measured by an Envision plate reader (PerkinElmer, Shelton, CT)."}
{"smiles": "NC(=O)OCC(O)COc1ccc(Cl)cc1", "note": "(stereo not given)", "activation": "-1.55% [at 29.2 µM]"}
{"smiles": "Nc1nc(=O)n([C@@H]2CS[C@H](CO)O2)cc1F", "activation": "-1.95%"}
{"smiles": "C=CCSSSCC=C", "activation": "-1.97%"}
{"smiles": "NC[C@@H]1O[C@H](O[C@H]2[C@@H](O)[C@H](O[C@@H]3[C@@H](O)[C@H](N)C[C@H](N)[C@H]3O[C@H]3O[C@H](CO)[C@@H](O)[C@H](O)[C@H]3N)O[C@@H]2CO)[C@H](N)[C@@H](O)[C@@H]1O", "activation": "-2.28%"}
{"smiles": "Nc1c(Br)cc(Br)cc1CNC1CCC(O)CC1", "note": "(stereo not given)", "activation": "0.047%"}
{"smiles": "O=C(NCCNCC(O)COc1ccc(O)cc1)N1CCOCC1", "note": "(stereo not given)", "activation": "-0.0514%"}
{"smiles": "CCCCCCCCCCCCCCCCCC[N+](C)(C)CCC[Si](OC)(OC)OC", "activation": "2%"}
{"smiles": "O=C(/C=C/c1cccc(F)c1)NC1CC1", "activation": "0.219%"}
{"smiles": "O=c1oc2cc(O)ccc2s1", "activation": "0.582%"}
{"smiles": "CC(C)(C)NC[C@H](O)COc1ccccc1C1CCCC1", "activation": "-0.518% [at 29.2 µM]"}
{"smiles": "CCOC(=O)[C@H](CCc1ccccc1)N[C@@H](C)C(=O)N1CC2(C[C@H]1C(=O)O)SCCS2", "activation": "0.456%"}
{"smiles": "CCCCCCCCCCCCCCCC(=O)O[C@@H]1CC(C)=C(/C=C/C(C)=C/C=C/C(C)=C/C=C/C=C(C)/C=C/C=C(C)/C=C/C2=C(C)C[C@@H](OC(=O)CCCCCCCCCCCCCCC)CC2(C)C)C(C)(C)C1", "activation": "-2.89%"}
{"smiles": "CCC(=O)NCCC1CCc2ccc3c(c21)CCO3", "note": "(stereo not given)", "activation": "-1.89%"}
{"smiles": "CCOC(=O)CCC(=O)O[C@H]1[C@H](O[C@@H]2[C@@H](C)[C@H](O[C@H]3C[C@@](C)(OC)[C@@H](O)[C@H](C)O3)[C@@H](C)C(=O)O[C@H](CC)[C@@](C)(O)[C@H](O)[C@@H](C)C(=O)[C@H](C)C[C@@]2(C)O)O[C@H](C)C[C@@H]1N(C)C", "activation": "-0.0387%"}
{"smiles": "CC[C@@]1(O)C[C@H](O[C@H]2C[C@H](N(C)C)[C@H](O[C@H]3C[C@H](O)[C@H](O[C@H]4CCC(=O)[C@H](C)O4)[C@H](C)O3)[C@H](C)O2)c2c(cc3c(c2O)C(=O)c2c(O)cccc2C3=O)[C@H]1C(=O)OC", "Potency": "10.7 µM [inconclusive] (active)"}
{"smiles": "Nc1ncnc(Nc2ccc(Cl)cc2)n1", "activation": "-10.2%"}
{"smiles": "NCc1ccccc1CC(=O)N[C@@H]1C(=O)N2C(C(=O)O)=C(CSc3nnnn3CC(=O)O)CS[C@H]12", "activation": "0.157% [at 29.2 µM]"}
{"smiles": "COc1cc(/C=C/C(=O)N2CCN(CC(=O)N3CCCC3)CC2)cc(OC)c1OC", "activation": "0.391%"}
{"smiles": "CC(=O)OC[C@H]1O[C@@H](O[C@H]2[C@H](O)[C@@H](OC(=O)c3ccccc3C(=O)O)[C@H](O)O[C@@H]2COC(C)=O)[C@H](O)[C@@H](OC(=O)c2ccccc2C(=O)O)[C@@H]1O", "activation": "-2.77%"}
{"smiles": "CC(C)(C)NC(=O)[C@H]1CC[C@H]2[C@@H]3CC=C4C=C(C(=O)O)CC[C@]4(C)[C@H]3CC[C@]12C", "activation": "-8.29%"}
{"smiles": "CC[C@H]1NC(=O)[C@@H](NC(=O)c2ncccc2O)[C@@H](C)OC(=O)[C@H](c2ccccc2)NC(=O)[C@@H]2CC(=O)CCN2C(=O)[C@H](Cc2ccccc2)N(C)C(=O)[C@@H]2CCCN2C1=O", "activation": "0.309%"}
{"smiles": "Cn1c(=O)c2c(ncn2CCOC(=O)C(C)(C)Oc2ccc(Cl)cc2)n(C)c1=O", "activation": "-1.09%"}
{"smiles": "C#C[C@]1(O)CC[C@H]2[C@@H]3CCC4=C(CCC(=O)C4)[C@H]3CC[C@@]21C", "activation": "-6.93% [at 29.2 µM]"}
{"smiles": "CCOC(=O)C1=C[C@@H](OC(CC)CC)[C@H](NC(C)=O)[C@@H](N)C1", "activation": "0.141%"}
{"smiles": "CCCC(=O)O[C@]1(C(=O)COC(C)=O)CC[C@H]2[C@@H]3C[C@H](F)C4=CC(=O)C=C[C@]4(C)[C@@]3(F)[C@@H](O)C[C@@]21C", "Potency": "0.0043 µM [inconclusive] (active)"}
{"smiles": "Nc1ncnc2c1ncn2[C@@H]1O[C@H](COP(=O)(O)OP(=O)(O)OP(=O)(O)O)[C@@H](O)[C@H]1O", "activation": "5.37%"}
{"smiles": "C[N+]1(C)CCN(CC(O)(c2ccccc2)C2CCCCC2)CC1", "note": "(stereo not given)", "activation": "9.64%"}
{"smiles": "CN(C)c1ccc(C(=C2C=CC(=[N+](C)C)C=C2)c2c(O)c(S(=O)(=O)[O-])cc3cc(S(=O)(=O)O)ccc23)cc1", "activation": "-0.844%"}
{"smiles": "CCCCCCCCCCCCCCCCCC(=O)OC[C@@H](O)[C@H]1OC[C@H](O)[C@H]1O", "activation": "0.282%"}
{"smiles": "CC[C@H](C)CCCCC(=O)N[C@@H](CCN)C(=O)N[C@H](C(=O)N[C@@H](CCN)C(=O)N[C@H]1CCNC(=O)[C@H]([C@@H](C)O)NC(=O)[C@H](CCN)NC(=O)[C@H](CCN)NC(=O)[C@H](CC(C)C)NC(=O)[C@@H](CC(C)C)NC(=O)[C@H](CCN)NC1=O)[C@@H](C)O", "note": "(X2-[Dab]T[Dab][Dab][Dab][dL]L[Dab][Dab]T; lactam 4-C)", "activation": "0.254%"}
{"smiles": "CCCc1ccc(C(=O)O)cc1", "activation": "-0.789%"}
{"smiles": "COc1cc(S(C)=O)ccc1-c1nc2ncccc2[nH]1", "note": "(stereo not given)", "activation": "-0.334%"}
{"smiles": "O=C(O)c1ccc(OCCn2ccnc2)cc1", "activation": "2.23%"}
{"smiles": "OCCO[C@@H]1[C@@H](O)[C@H](O)[C@@H](CO)O[C@@H]1O", "Potency": "13.4 µM [inconclusive] (active)"}
{"smiles": "CCCC(=O)Nc1ncnc2c1ncn2[C@@H]1O[C@@H]2COP(=O)(O)O[C@H]2[C@H]1OC(=O)CCC", "activation": "0.157%"}
{"smiles": "CO[C@H]1C[C@H](O[C@@H]2/C(C)=C/C[C@@H]3C[C@@H](C[C@]4(CC[C@H](C)[C@@H](C5CCCCC5)O4)O3)OC(=O)[C@@H]3C=C(C)/C(=N/O)[C@H]4OC/C(=C\\C=C\\[C@@H]2C)[C@]43O)O[C@@H](C)[C@@H]1O", "activation": "-0.0626%"}
{"smiles": "O=C(NNCS(=O)(=O)O)c1ccncc1", "activation": "0.141%"}
{"smiles": "COC(=O)CC[C@H](N)C(=O)O", "activation": "0.0752%"}
{"smiles": "CCCC1C(=O)N2C(N(C)C)=Nc3ccc(C)cc3N2C1=O", "note": "(stereo not given)", "activation": "-1.26% [at 29.2 µM]"}
{"smiles": "O=C(Cn1c(=O)sc2ccc(Cl)cc21)N1CCN(CCO)CC1", "activation": "-1.86%"}
